Experimental data from the supplement of paper PMC12632987.

B1: usp_38_diff_out_24_27_505 (protein)
chain: SEELEKALEKALKLLEDIAEDLKEAQKKGPTALFVVKRKHVDEIDKLREELEKLGPELAREVTTILLAFLNRSAADPEKREEYLKEAKEKIKEAFEKHKK
B2: usp_38_diff_out_2_113_465 (protein)
chain: EEEERARLTQLYVDTILEGSDQLLRRAKRGTLSSTTMITMIGGIVEAAREAFRLDPSVKPVLEEVAKKLAEIAEIYADKDAETAAAVKAAIAEINALIEA
B3: usp_38_diff_out_2_113_461 (protein)
chain: SEEERKERAEDLKEIITEGSDYLLEKAKKGTLSGDTMIVMIGGIVHAAKEAFALDPSVKPTIEEAIKKLEEIKELYKDRNPEVAKAIEDAIKELKALLAK
B4: usp_38_diff_out_24_27_500 (protein)
chain: EKEKEEKIKKVKELFEEIEKLVKESRTADIAGRIRISSEVDELFEEIRKIAKELGNEEALKLIDKAKAQAFAIISGDENWEEHLKELKKLFEEILKEFEK
B5: usp_38_diff_out_2_113_464 (protein)
chain: DPEERQRLALLLRDTVVSGADYLLEKAKKGTLSSDTIITMIGGITHAARELAALDPSAKPALEEVAKKLKEIAEIYKDKDEEVKKAVEEAIKEIEALIKA
B6: usp_38_diff_out_24_27_502 (protein)
chain: EEEKKKKLEEIKKLLEEILALLKASQTGDIATRIKASSEIDELFEKIEKILKELGNEEGLELLTELKTQAYAVLSRSPDWQEHLAKAKELAEKIIKLAKK
B7: usp_38_diff_out_2_113_463 (protein)
chain: SEEERRERAEDLARIILEGSEYLLEKAKRGTLSGETMITMIGGIVHAAEEAFRLDPSVAPVIKRAIEKLKEIAELYKDKNPEVYEAIKEAIERLEKLLAE
B8: usp_38_diff_out_2_113_460 (protein)
chain: DEEERKELAELYKKTILEGAEKLLKRTKKGTLSTATQIAMLGGIVHAAKEAAKLDPSVKPVLEEVIKKLKEIAELVKDKNPELYAATQKAIEEIEKILKE
B9: usp_38_diff_out_2_113_468 (protein)
chain: DPEQKKEEAQLYKDIILEGADKLLELAKKGMLTPDRTKVMLGGIVHAAREAYELDPSVKPVIEEVIEKLEEIKELVKDKNPEIAKEIEEAIEELKKILEE
B10: usp_38_diff_out_24_27_501 (protein)
chain: SAEHEKKLEKAKELLKKILELAEKAQTGDIATRIKASSEIDELFEELKKIAEEENNEELLKLLTELKTKVYAVLSGHPNAEEHLKEAKKLAEKFLEELKK
B11: usp_38_diff_out_2_113_470 (protein)
chain: DPEERKKEAELYKKIILEGAEQLLRLAKKGRLTPDRTRVMLGGIVEAARRAYELDPSVKPVIEEVIKKLEEVEKLVKDKNPEVAAAIKEAIKELKKILKE
B12: usp_38_diff_out_2_113_467 (protein)
chain: DPEERREEAELYRDIILEGADKLLRLAERGMLTPDRTRVMLGGIVHAAREAMELDPSTRPTIEEVIEKLERVRKLVEGKNPEIAKEVERAIEELKEILKE
B13: usp_38_diff_out_24_27_504 (protein)
chain: SEEHEKKLEELKKLLEEILKLLEESKTGDISVRIKASSEIDELFKEIEKILKELGNEEGLKLLKEFKTQAYAVLSRSPDWEEHLKKAKELAKKILELVEK
B14: usp_38_diff_out_24_27_503 (protein)
chain: EEERKEKIERLKKLLEEILKLLEESRTGDISVRIRASSEIDELAEEIRKILEELGNEEGLELLTEFETQVYAVLSRSPNWEEHFEKAKELAEKILELAKK
B15: usp_38_diff_out_2_113_466 (protein)
chain: DPEERAEEAALYRDIILEGAELLLRKAKKGMLTPDRTRVMLGGIVHAAEVAYELDPSVAPDIERVIEKLEEVRELVKDKNPEVAAEIEKAIEELKAILER
B16: usp_38_diff_out_24_27_499 (protein)
chain: EEEKQKLLKELLKKFEEILKLSEKAVGADLATRIKLSSEIDEKLEEARKLAKELGDEEIEELVTKVEIAANIVLSGSEEAEEALKEIKKLVEELKKKIEE

Biological target: T1, USP38, Q8NB14
T1 chain: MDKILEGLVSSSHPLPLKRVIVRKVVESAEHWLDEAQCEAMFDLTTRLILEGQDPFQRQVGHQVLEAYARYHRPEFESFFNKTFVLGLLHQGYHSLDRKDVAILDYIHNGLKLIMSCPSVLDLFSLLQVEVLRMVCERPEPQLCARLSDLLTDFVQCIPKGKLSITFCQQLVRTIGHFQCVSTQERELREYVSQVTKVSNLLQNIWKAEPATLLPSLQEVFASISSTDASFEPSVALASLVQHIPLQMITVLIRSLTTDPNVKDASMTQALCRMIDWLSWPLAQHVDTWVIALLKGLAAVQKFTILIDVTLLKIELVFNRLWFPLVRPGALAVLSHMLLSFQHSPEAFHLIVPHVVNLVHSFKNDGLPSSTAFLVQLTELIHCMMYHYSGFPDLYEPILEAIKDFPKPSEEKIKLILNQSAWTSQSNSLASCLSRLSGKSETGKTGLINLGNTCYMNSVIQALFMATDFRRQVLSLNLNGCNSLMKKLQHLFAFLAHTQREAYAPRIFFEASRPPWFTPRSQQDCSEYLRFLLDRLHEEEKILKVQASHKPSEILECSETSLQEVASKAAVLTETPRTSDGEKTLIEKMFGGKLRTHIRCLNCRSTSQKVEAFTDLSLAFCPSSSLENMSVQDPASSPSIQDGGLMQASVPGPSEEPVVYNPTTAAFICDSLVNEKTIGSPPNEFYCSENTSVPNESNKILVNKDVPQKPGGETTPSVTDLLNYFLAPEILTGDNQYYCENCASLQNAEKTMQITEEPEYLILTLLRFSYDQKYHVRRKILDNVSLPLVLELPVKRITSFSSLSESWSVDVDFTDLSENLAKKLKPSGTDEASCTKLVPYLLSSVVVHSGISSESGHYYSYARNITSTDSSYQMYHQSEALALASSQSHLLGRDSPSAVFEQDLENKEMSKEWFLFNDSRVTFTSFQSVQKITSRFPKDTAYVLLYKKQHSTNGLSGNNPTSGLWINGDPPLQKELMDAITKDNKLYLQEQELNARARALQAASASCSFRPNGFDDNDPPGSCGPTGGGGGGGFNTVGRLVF
Experiment: median log2 fold change of GCK-ALFA target abundance (FLAG IP / Myc IP barcode read proportion) (log2 ratio); each designed protein is fused to an ALFA-tag nanobody in HEK293 cells to bring the named protein to FLAG-tagged glucokinase (GCK); Myc marks an untargeted standard; higher = target protein stabilised (more abundant)
Conditions: target protein: 3xFLAG-MCP-GCK-ALFA reporter; HEK293 landing pad (RPLP)
Outline: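 Sequencing of reverse-transcribed, amplified circular RNA barcodes from anti-FLAG and anti-Myc immunoprecipitates provided the readout for an ALFA-nanobody-fused binder library recombined into HEK293 landing-pad cells. Those cells were induced with 2 μg mL^−1 doxycycline, transfected with a plasmid expressing a FLAG-tagged target and a Myc-tagged standard, and lysed after 48 h. Target abundance is the per-binder median log2 ratio of FLAG to Myc barcode read proportions. Only barcodes at a proportion of ≥10^−7 in both replicates and binders with ≥3 barcodes per replicate were kept, with a 10^−6 pseudocount added before the two replicates were pooled.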

| Binder | median log2 fold change |
| --- | --- |
| B1 | 0.427 |
| B2 | 0.0889 |
| B3 | -0.00144 |
| B4 | 0.364 |
| B5 | 0.0135 |
| B6 | 0.548 |
| B7 | -0.229 |
| B8 | 0.123 |
| B9 | 0.211 |
| B10 | 0.157 |
| B11 | 0.141 |
| B12 | 0.0135 |
| B13 | 0.3 |
| B14 | -0.574 |
| B15 | -0.156 |
| B16 | 0.204 |
